TDP1 block: qHTS Assay for Inhibitors of Tyrosyl-DNA Phosphodiesterase (TDP1); Tyrosyl-DNA phosphodiesterase 1 (Homo sapiens), Q9NUW8; recombinant TDP1, AlphaScreen DNA substrate cleavage; Potency, µM (titrated, usually from 130 µM), for inactives: at the top dose activity change, negative = inhibition, hits mostly inhibitors; hit rate 0.28% among 350,000; AID 485290, 2010; note: potency is the fitted concentration of half-maximal effect; % is set by controls: 0 for no effect and ±100 for the full control effect; nearly all actives have a fitted effect of over 40% in size
Target sequence (Q9NUW8 whole entry, looked up): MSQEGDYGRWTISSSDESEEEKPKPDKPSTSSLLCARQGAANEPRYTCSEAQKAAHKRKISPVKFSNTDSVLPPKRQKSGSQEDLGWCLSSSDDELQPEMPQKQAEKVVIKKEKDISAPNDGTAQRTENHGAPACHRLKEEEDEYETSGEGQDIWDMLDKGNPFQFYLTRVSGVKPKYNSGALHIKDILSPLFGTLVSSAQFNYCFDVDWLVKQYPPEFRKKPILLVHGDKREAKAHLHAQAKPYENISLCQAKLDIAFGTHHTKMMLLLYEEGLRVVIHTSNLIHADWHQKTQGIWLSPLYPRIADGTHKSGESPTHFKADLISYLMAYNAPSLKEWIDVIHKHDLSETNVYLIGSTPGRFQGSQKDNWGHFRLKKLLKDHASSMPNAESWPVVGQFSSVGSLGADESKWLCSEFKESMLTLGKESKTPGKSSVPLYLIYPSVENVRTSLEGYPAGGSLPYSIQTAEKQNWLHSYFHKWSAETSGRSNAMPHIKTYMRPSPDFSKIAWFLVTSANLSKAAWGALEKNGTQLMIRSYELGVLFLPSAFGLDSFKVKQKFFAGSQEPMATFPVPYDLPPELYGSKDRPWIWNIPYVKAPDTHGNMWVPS
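Signal: AlphaScreen proximity between streptavidin donor and anti-FITC acceptor beads on intact substrate. Reaction: Tdp1 1 nM, substrate 15 nM final, 5 min RT after 15 min compound preincubation.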
DT40 TDP1 CPT: qHTS for Inhibitors of human tyrosyl-DNA phosphodiesterase 1 (TDP1): qHTS in cells in presence of CPT; chicken DT40 Tdp1-/-;hTDP1 cells + 20 nM CPT, ATP luminescence, 48 h; Potency, µM (doses to about 46.2 µM), for the others: at the top dose activity change, negative = growth inhibition, actives largely listed as inhibitors; hit rate 12% among 420,000; note: potency is the fitted concentration of half-maximal effect; % is set by controls: 0 for no effect and ±100 for the full control effect; nearly all actives have a fitted effect of over 55% in size
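Chicken DT40 Tdp1-/- cells complemented with human TDP1, 400 cells/well, exposed to compounds plus 20 nM camptothecin for at least 48 h at 37 C; viability read as ATP content by CellTiter-Glo luminescence.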
TGFb inhibitor: qHTS for Inhibitors of TGF-b; HepG2 CAGA-GFP TGF-b/SMAD3 reporter, GFP fluorescence, 18 h; TGF-beta stimulated, 500 pg/mL final; Potency, µM (titrated, usually from 46.1 µM), inactives show at the highest dose activity, negative = inhibition, usual class: inhibitors; hit rate 1.2% among 410,000; AID 588855, 2011; note: potency is the fitted concentration of half-maximal effect; % is set by controls: 0 for no effect and ±100 for the full control effect; nearly all actives have a fitted effect of over 65% in size
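HEPG2 CAGA-GFP cells (1000/well, DMEM with 1% FBS) were pre-incubated 2 h at 37 degrees C, given compound by pin tool, then stimulated with TGF-beta at 500 pg/mL final for 18 h before per-cell GFP fluorescence imaging.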
IL1B secr inh: qHTS for Inhibitors of Inflammasome Signaling: IL-1-beta AlphaLISA Primary Screen | THP-1 LPS/ATP IL-1B secretion, AlphaLISA, 16 h; hits give low values | activity change, % at 57.5 µM | hit rate 4.7% among 360,000; in the data active = activity change below about -50%; inconclusive = mostly about -30% to -49%; note: % is set by controls: 0 for no effect and ±100 for the full control effect
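THP-1 cells pretreated 1 hr with compounds (up to 57.5 uM final), then stimulated with LPS (250 ng/mL final) plus ATP (1.25 mM final); secreted IL-1B measured by AlphaLISA after 16 hr, decreased signal indicating inhibition.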
HepG2 tox: qHTS for Inhibitors of TGF-b: Cytotox Counterscreen | HepG2 CAGA-GFP viability, ATP luminescence, 18 h | Potency, µM (doses to about 46.1 µM), without a hit: at the top dose activity change, negative = cytotoxicity, most hits filed as cytotoxic | hit rate 0.76% among 410,000 | AID 588856, 2011; note: potency is the fitted concentration of half-maximal effect
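CellTiter-Glo luminescence gave cytotoxicity after 18 hours at 37 degrees C. The cells were HepG2 CAGA-GFP in 1% FBS DMEM, stimulated with 500 pg/mL TGF-beta after compound addition. %Activity was normalised to no-cell wells (complete cell-killing) and DMSO (no toxicity), and curves were fitted and classified.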
DT40 TDP1 no CPT: qHTS for Inhibitors of human tyrosyl-DNA phosphodiesterase 1 (TDP1): qHTS in cells in absence of CPT | DT40 Tdp1-/- hTDP1 cells, no CPT, ATP luminescence, 48 h | Potency, µM (top dose mostly 46.2 µM), for the others: top-dose activity change, negative = growth inhibition, usual class: inhibitors | hit rate 15% among 420,000 | AID 686978, 2013; note: potency is the fitted concentration of half-maximal effect; % is set by controls: 0 for no effect and ±100 for the full control effect; nearly all actives have a fitted effect of over 55% in size
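Growth of hTDP1-complemented DT40 Tdp1-knockout cells is measured by ATP luminescence after at least 48 hr compound exposure at 37 °C, with DMSO substituting for the 20 nM CPT used in the parallel screen.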
* hit, by the source's call. A selection: hits, their analogues and other compounds. The true share with any hit is near 19%. Unless noted, calls come from the whole dose curve; as a rule, active = well fitted curve in the direction sought with a large enough effect; inconclusive = small, poorly fitted or top-dose-only effect, or another doubt; inactive = no such curve, though single readings can be large; an effect the other way counts as inactive or inconclusive.

`O=c1[nH]c(=O)n(CCCc2ccccc2)cc1-c1ccccc1` gave DT40 TDP1 CPT -28%, TGFb inhibitor -11%, IL1B secr inh 11, HepG2 tox 4% and DT40 TDP1 no CPT -26%.
For COc1ccc(-c2csc(NC(=O)c3ccc(OCC(=O)N4CCOCC4)c(OC)c3)n2)cc1OC the results were TDP1 block -1%, DT40 TDP1 CPT 16µM*, TGFb inhibitor 0%, IL1B secr inh -94*, HepG2 tox -21% and DT40 TDP1 no CPT 15µM*.
CCOC(=O)c1ccc(NC(=O)CN2C(=O)c3cccnc3Oc3ccc(Cl)cc32)cc1 was read as TDP1 block 2%, DT40 TDP1 CPT inconclusive, TGFb inhibitor inconclusive, HepG2 tox -25% and DT40 TDP1 no CPT 21µM*.
Screening CN(C)S(=O)(=O)c1ccc(NC(=O)CN2C(=O)NC3(CCCC3)C2=O)cc1 returned TDP1 block 13%, DT40 TDP1 CPT -11%, TGFb inhibitor 0%, IL1B secr inh 10, HepG2 tox 4% and DT40 TDP1 no CPT -10%.
Cc1cc(C(=O)NCc2cccc(Br)c2)c2c(C)nn(-c3ccccc3)c2n1 was read as TDP1 block 0%, DT40 TDP1 CPT -23%, TGFb inhibitor 0%, HepG2 tox 4% and DT40 TDP1 no CPT -27%.
`CC1CCCN(S(=O)(=O)c2ccc(C(=O)Nc3nnc(-c4ccccn4)o3)cc2)C1` (configuration not stated) gave TDP1 block 10%, DT40 TDP1 CPT inconclusive, TGFb inhibitor -25%, IL1B secr inh 14, HepG2 tox -42% and DT40 TDP1 no CPT 21µM*.
For O=C(Nc1ccc2c(c1)OCCO2)c1cc(-c2ccccn2)nc2ccc(Br)cc12 the results were TDP1 block 0%, DT40 TDP1 CPT inconclusive, TGFb inhibitor inconclusive, IL1B secr inh 18, HepG2 tox 4% and DT40 TDP1 no CPT inconclusive.
`CC(=O)Nc1cccc(-c2ccnc3c2CC(C)(C(=O)Nc2ccc4c(c2)OCO4)O3)c1` (configuration not stated) gave DT40 TDP1 CPT 0.65µM*, TGFb inhibitor -19%, IL1B secr inh 44, HepG2 tox -15% and DT40 TDP1 no CPT 0.65µM*.
`COc1ccccc1CCNC(=O)Cn1c(=O)oc2ccccc21` gave TDP1 block 18µM*, DT40 TDP1 CPT 21µM*, TGFb inhibitor 0%, IL1B secr inh 4, HepG2 tox 4% and DT40 TDP1 no CPT inconclusive.
C=CCOn1c(=O)c(-c2ccc(OC)c(OC)c2)[n+]([O-])c2ccccc21 was read as TDP1 block 5%, DT40 TDP1 CPT inconclusive, TGFb inhibitor -10%, IL1B secr inh 5, HepG2 tox 2% and DT40 TDP1 no CPT inconclusive.
`Cc1cc(-c2ccc(C)c(S(=O)(=O)N3CCN(c4cccc(C(F)(F)F)c4)CC3)c2)on1` gave TDP1 block 5%, DT40 TDP1 CPT inconclusive, TGFb inhibitor 9%, HepG2 tox 16% and DT40 TDP1 no CPT inconclusive.
Screening FC(F)Sc1ccc(-n2cc(-c3ccccc3)[n+]3c2CCC3)cc1 returned TDP1 block -5%, DT40 TDP1 CPT 5.8µM*, TGFb inhibitor 1%, IL1B secr inh 0, HepG2 tox -3% and DT40 TDP1 no CPT 4.1µM*.
CCc1ccc2c(c1)[C@H]1OCC[C@H]1[C@@H](c1cccs1)N2 was read as TDP1 block 0%, DT40 TDP1 CPT 13µM*, TGFb inhibitor -28%, IL1B secr inh 23, HepG2 tox -2% and DT40 TDP1 no CPT 7.3µM*.
For Cc1cccc(N2CCN(c3nc4ccc(Cl)cc4n4cnnc34)CC2)c1C the results were TDP1 block -3%, DT40 TDP1 CPT 21µM*, TGFb inhibitor inconclusive, IL1B secr inh 22, HepG2 tox -73% and DT40 TDP1 no CPT inconclusive.
Screening CCCCN1C[C@H](Cc2ccccc2)[C@@H](CC(=O)Nc2ccccc2)C1=O returned DT40 TDP1 CPT 16µM*, TGFb inhibitor 20%, IL1B secr inh -16, HepG2 tox -4% and DT40 TDP1 no CPT inconclusive.
For Cc1c(C(=O)NCCc2ccncc2)cnn1-c1nccc(-c2ccccc2C(F)(F)F)n1 the results were DT40 TDP1 CPT inconclusive and DT40 TDP1 no CPT -57%.
`COCCCNC(=O)CCCn1c(SCC(=O)c2ccc(Br)cc2)nc2c(sc3ccccc32)c1=O` gave TDP1 block 3%, DT40 TDP1 CPT inconclusive, TGFb inhibitor -7%, HepG2 tox 11% and DT40 TDP1 no CPT inconclusive.
Screening Oc1ccc(N=Nc2n[nH]c(-c3ccc(Br)cc3)n2)cc1 returned TDP1 block 6%, DT40 TDP1 CPT inconclusive, TGFb inhibitor inconclusive, IL1B secr inh inconclusive, HepG2 tox -3% and DT40 TDP1 no CPT inconclusive.
Screening Cc1ccccc1N(C(=O)Cc1c[nH]c2ccccc12)C(C(=O)NC1CCCCC1)c1ccco1 (configuration not stated) returned TDP1 block -2%, DT40 TDP1 CPT 21µM*, TGFb inhibitor -6%, IL1B secr inh -4, HepG2 tox -30% and DT40 TDP1 no CPT 9.2µM*.
`Oc1ccc(Cl)cc1-c1cc(C(F)(F)C(F)F)nc(-c2ccccc2)n1` gave TDP1 block 5%, DT40 TDP1 CPT 29µM*, TGFb inhibitor inconclusive, IL1B secr inh 14, HepG2 tox 2% and DT40 TDP1 no CPT 16µM*.
For CC(C)(C)c1ccc(/C=C/C(=O)Nc2ccc3c(c2)OCCO3)cc1 the results were TDP1 block 12%.
For CCc1ccc2oc(C(=O)Nc3c(C)n(C)n(-c4ccccc4)c3=O)cc(=O)c2c1 the results were TDP1 block 5%, DT40 TDP1 CPT -2%, TGFb inhibitor -7%, HepG2 tox 11% and DT40 TDP1 no CPT -17%.
